Measured values published in PubChem BioAssay AID540333 (Southern Research Specialized Biocontainment Screening …, 2011).
Out of some 10,000 compounds screened, about 320 (3.2%) were called active. Rule as the data show it: active = CPE inhibition mostly above about 9.1% (no sharp cut-off); inactive = mostly below about 7.2%. Many of the other results were omitted from the sample, so actives are more common in it than they were.

Assay: antivirals protecting cells from dengue CPE – CPE readout, HTS (AID 540333)
Conditions: Dengue virus CPE inhibition in host cells, at 20 µM; stronger effect = higher value

Structure (SMILES)	CPE inhibition
CC(=O)Oc1ccccc1C1=NN(C(=O)/C=C/c2ccccc2)C(c2ccccc2)C1 (configuration not stated)	8.09% (inactive)
O=C(Nc1cc(Cl)ccc1Oc1ccccc1)c1ccc(F)cc1	7.54% (active)
CCCCCC(=O)Nc1ccccc1N1CCOCC1	0.445% (inactive)
CCN(CC)S(=O)(=O)c1cc(NC(=O)COc2ccc(C#N)cc2OC)ccc1C	inactive
CC(C)CC(=O)NC1(C(F)(F)F)C(=O)N(CC(C)C)C2=C1C(=O)CC(C)(C)C2 (configuration not stated)	inactive
CCN1C(=O)[C@@H]2[C@@H](c3ccc(SC4CCCCC4)cc3)N3CCC[C@@]3(C(=O)OC)[C@@H]2C1=O	0.855% (inactive)
Cc1ccc(-c2nc(N)sc2CC(=O)OCC(=O)NC2CCCC(C)C2C)cc1 (configuration not stated)	0.74% (inactive)
CCc1nnc(N2C(=O)c3ccc(Oc4ccc([N+](=O)[O-])cc4)cc3C2=O)s1	0.2% (inactive)
O=C(CNC(c1ccccc1)c1ccccc1)Nc1ccccc1-c1ccccc1	25.7% (active)
Cc1cccn2c(=O)c(/C=C(\C#N)C(=O)NC3CCS(=O)(=O)C3)c(N3CCC(C(N)=O)CC3)nc12 (configuration not stated)	0.15% (inactive)
Cc1cc(C)c(-c2csc(NC(=O)c3n[nH]c(=O)c4ccccc34)n2)c(C)c1	2.35% (inactive)
Cc1ccnc(NC(=S)NC(=O)c2cncc(Br)c2)c1	0.165% (inactive)
Cc1cc(/C=N\NC(=O)CC(=O)NC2CCCCC2)c(C)n1-c1cccc(Cl)c1Cl	22.7% (active)
CC(C)C[C@@]12C(=O)N(c3cccc(F)c3)C(=O)N1[C@H](c1ccc(Br)cc1)[C@@H]1C(=O)N(C(C)(C)C)C(=O)[C@@H]12	52.3% (active)
COc1cccc(-c2ncc3ccccc3c2COC(=O)c2ccc(C(C)(C)C)cc2)c1	15.2% (active)
Cc1cc(C)nc(N/N=C/C=C/c2ccccc2)n1	0.52% (inactive)
O=C(Nc1ccc(-c2nc3ccccc3[nH]2)cc1)c1ccccc1NS(=O)(=O)c1ccc(F)cc1	0.325% (inactive)
O=C(C[n+]1cc(-c2ccc(Cl)cc2)n2c1CCC2)N1c2ccccc2Sc2ccccc21	2.13% (inactive)
O=C(N/N=C\c1ccc(-c2ccccc2[N+](=O)[O-])o1)C1COc2ccccc2O1 (configuration not stated)	0.26% (inactive)
COc1cc2c(cc1OC)C(=O)N1[C@H]3c4cc(Cl)ccc4OC[C@@H]3[C@H](c3ccccc3)[C@]1(C)C(=O)N2	16.3% (active)
O=C(Nc1nc2ccc3ccccc3c2s1)c1ccc(N2CCCCC2)c([N+](=O)[O-])c1	13.2% (active)
Cc1ccc(NP(=O)(c2ccc(N(C)C)cc2NC(=O)c2cccs2)N2CCOCC2)cc1 (configuration not stated)	2.19% (inactive)
O=C(NC1CCCc2ccccc21)c1ccc(Br)cc1 (configuration not stated)	3.09% (inactive)
O=C(Nc1cc(S(=O)(=O)N2CCCC2)ccc1OCC(F)(F)F)c1ccc(F)cc1	inactive
S=C(NCCc1ccccc1)Nc1ccc(Br)cc1	3.17% (inactive)

Structure (SMILES)	CPE inhibition
O=C1CCCc2[nH]c3cccc(/C(=C/c4ccccc4)c4ccccc4)c3c21	22.5% (active)
COc1ccc(-c2nc3ccccn3c2/N=C/c2ccc(OC)c(OC)c2)cc1O	0.31% (inactive)
O=C(CSc1nnc(CNC(=O)C23CC4CC(CC(C4)C2)C3)n1-c1ccccc1)Nc1ccccc1	1.45% (inactive)
CN(CC(=O)Nc1ccc(Cl)cc1)c1ccc(S(=O)(=O)N2CCCCC2)cc1[N+](=O)[O-]	13% (active)
Cc1cccc(N2C(=O)C(Cc3ccccc3)NC2=S)c1 (configuration not stated)	inactive
O=C(CSc1nc2ccccc2n1S(=O)(=O)c1cccc([N+](=O)[O-])c1)NCc1cccs1	0.11% (inactive)
COc1cc(OC)cc(-c2c(-c3ccc(F)cc3)c3cc(-c4cnc(OC)nc4)ccc3n2C)c1	2.91% (inactive)
Cc1ccc([N+](=O)[O-])cc1S(=O)(=O)NCCc1c(C)[nH]c2c(C)cccc12	0.035% (inactive)
Nc1cc(Cl)ccc1C(=O)OCC(=O)NC(=O)NCc1ccccc1	19.5% (active)
Cc1cccc(-c2nc(Nc3ccc(N4CCOCC4)cc3)c3ccccc3n2)c1	inactive
O=C(Nc1nc2ccccc2s1)c1ccc(N2CCCCC2)c([N+](=O)[O-])c1	2.82% (inactive)
CCCCOC(=O)/C=C/c1ccc(OC(=O)OC)c(OC(=O)OC)c1	inactive
COc1cc(NC(=O)COC(=O)CC(C)(C)C)c(C)cc1[N+](=O)[O-]	0.185% (inactive)
COc1ccc(N2CCN(CC(=O)Nc3sccc3C#N)CC2)cc1	inactive
Cc1cc(C)nc(NS(=O)(=O)c2ccc(NC(=O)C3(c4ccccc4)CCCC3)cc2)n1	inactive
Cc1c(-c2ccc(Br)cc2)nc2ccccn12	1.3% (inactive)
CCC(=O)OC1(C)C(=O)C=C2C=C(CCCC(=O)OC)OC=C2C1=O (configuration not stated)	inactive
CC(Sc1nc(-c2ccccc2)cc(C(F)(F)F)n1)C(=O)Nc1ccc2c(c1)OCO2 (configuration not stated)	3% (inactive)
COc1ccccc1NC(=O)c1c(Nc2ccccc2F)sc(C(=O)Nc2cccc(Cl)c2)c1N	17.3% (active)
N#Cc1c(NC(=S)NC(=O)c2ccccc2)sc2c1CCCC2	1.09% (inactive)
O=C(Nc1cccc(-c2nc3ccccc3s2)c1)C1=COCCO1	inactive
CCOCC(O)CNc1ccccc1 (configuration not stated)	inactive
Nc1ccc(-n2nnnc2CN2CCOCC2)cc1	0.25% (inactive)
Cc1c(C)c2ccc(OS(C)(=O)=O)cc2oc1=O	0.305% (inactive)
CCCc1nnc(NC(=O)CCC(=O)N2CCN(C3c4ccccc4-c4ccccc43)CC2)s1	inactive

Structure (SMILES)	CPE inhibition
O=C(NC(=S)NCC1CCCO1)c1cccs1 (configuration not stated)	inactive
O=C(N=C1c2ccccc2CN1c1ccccc1)c1cccc([N+](=O)[O-])c1	inactive
O=C(Cc1ccc(Cl)cc1)Nc1cccc(S(=O)(=O)Nc2ccccc2F)c1	0.29% (inactive)
O=C(COC(=O)C12CC3CC(CC(C3)C1)C2)Nc1nc2c(F)c(F)c(F)cc2s1	13.5% (active)
COc1ccc(N(CC(=O)Nc2cccc([N+](=O)[O-])c2C)S(C)(=O)=O)cc1OC	inactive
Cc1ccc(-c2cc(C(=O)N/N=C/c3ccco3)n[nH]2)s1	inactive
CCCCCCCCNC(=O)/C(C#N)=C/c1ccc(SC)cc1	0.185% (inactive)
CC[C@@]12C(=O)N(c3ccccc3)C(=O)N1[C@H](c1ccc(Br)cc1)[C@@H]1C(=O)N(C(C)(C)C)C(=O)[C@@H]12	5.79% (inactive)
CC(C)C(=O)NCCc1c[nH]c2ccccc12	0.48% (inactive)
COc1ccc(CCNC(=O)COc2ccc(S(=O)(=O)NC3CCCCC3)cc2Cl)cc1OC	2.27% (inactive)
O=C(c1ccc(COc2ccc(Cl)cc2)o1)N1N=C(C(F)F)CC1(O)C(F)F (configuration not stated)	3% (inactive)
COc1ccc(CCN2C(=O)NC(NC(C)=O)(C(F)(F)F)C2=O)cc1OC (configuration not stated)	0.945% (inactive)
Cc1ccccc1OCCNC(=O)/C=C/c1ccccc1	inactive
COC(C(=O)Nc1ccc(S(=O)(=O)Nc2cccc3ccccc23)cc1)c1ccccc1 (configuration not stated)	5.08% (inactive)
COc1cccc(/C=C(/C(=O)OCC(=O)NC2CCCC(C)C2C)c2ccccc2)c1 (configuration not stated)	28.3% (active)
CC1CCCN(S(=O)(=O)c2ccc(Br)s2)C1 (configuration not stated)	0.775% (inactive)
O=C(Nc1nc(-c2ccc(Cl)cc2)cs1)NC1CCCCC1	20.3% (active)
CC(NC(=O)/C(C#N)=C/c1cn(-c2ccccc2)nc1-c1ccc(F)cc1)c1ccccc1 (configuration not stated)	8.04% (active)
O=C(NCCCN1CCOCC1)c1onc(CSc2ccccc2)c1C(=O)NCCCN1CCOCC1	inactive
O=C(Nc1nnc(-c2ccc(Cl)cc2)o1)C1=COCCO1	0.23% (inactive)
O=C(NC(=S)NC(c1ccccc1)c1ccncc1)c1ccccc1 (configuration not stated)	18.9% (active)
COC(=O)NNC(=O)COc1ccc2ccccc2c1Br	inactive
O=C1c2cccc3c(N4CCOCC4)c([N+](=O)[O-])cc(c23)C(=O)N1c1cccc2ccccc12	inactive
CC(C)(C)NC(=O)COC(=O)c1ccccc1Nc1ccc(SC(F)F)cc1	16.6% (active)
COc1ccccc1OCCOCCOc1ccccc1Cl	inactive

Structure (SMILES)	CPE inhibition
CSc1ccc(/C=N/NC(=O)COc2ccc(Br)cc2Cl)cc1	3.23% (inactive)
Cn1c(C=O)c(C#CC(C)(C)O)c2ccccc21	4.96% (inactive)
COC(=O)c1ccc(NC(=O)CSC2=NCCN2)cc1	0.235% (inactive)
Nc1nccnc1C(=O)OCC(=O)Nc1cccc(S(=O)(=O)N2CCCCC2)c1	inactive
COC(=O)c1ccc(CNC(=O)COC(=O)CC23CC4CC(CC(Br)(C4)C2)C3)cc1	inactive
CC1=CN2C(=N)/C(=C/c3ccc(Sc4ccc(C)cc4)o3)C(=O)N=C2S1	9.52% (inactive)
COc1cc(SC)ccc1C(=O)NCCc1ccccc1	0.785% (inactive)
Cc1cccc(Oc2nc(CN3CCOCC3)nc3sc4c(c23)CCCC4)c1	15.4% (active)
CCCCC1=CC2=CC(=O)C(C)(OC(=O)CC)C(=O)C2=CN1C1CCCC1 (configuration not stated)	20.9% (active)
CN(C)c1ccc(N=Nc2ccccc2C(=O)OCC(=O)NCC2CCCCC2)cc1	0.995% (inactive)
CCOC(=O)c1c(NC(=O)COC(=O)c2ccccn2)sc2c1CCC2	inactive
CCN1C(=O)S/C(=C/c2ccc(Sc3nc4ccccc4[nH]3)o2)C1=O	7.23% (inactive)
O=C(CNC(=O)C1CCCCC1)Nc1cc(Cl)ccc1Cl	inactive
COc1cccc(C(C)NC(=O)c2c(F)cccc2Cl)c1 (configuration not stated)	0.965% (inactive)
CCC1Nc2ncnc(N3CCN(c4ccccc4)CC3)c2N(Cc2ccc(Br)cc2)C1=O (configuration not stated)	11.1% (active)
COc1cccc(OCCOCCOc2ccc(C)cc2[N+](=O)[O-])c1	inactive
COC(=O)C1=C(C)N(Cc2ccccc2)C(=O)N[C@H]1c1cccc(F)c1	0.125% (inactive)
C=CCN1C(=O)S/C(=C/c2ccc(Sc3nc4ccccc4[nH]3)o2)C1=O	12.1% (active)
O=C(NCCCN1CCOCC1)c1onc(CSc2ccc(F)c(F)c2)c1C(=O)NCCCN1CCOCC1	inactive
Cc1ccc(-n2nc(C)c(C3(O)C(=O)N(C(C)C)c4ccccc43)c2N)cc1 (configuration not stated)	inactive
c1ccc2sc(Nc3nc4cc5c(cc4s3)OCO5)nc2c1	0.275% (inactive)
COc1ccc2c(c1)[C@H]1[C@H](CO2)[C@H](c2ccccc2)[C@]2(C)C(=O)Nc3cc(OC)c(OC)cc3C(=O)N12	2% (inactive)
